Compound activity: PubChem, National Center for Advancing Translational Sciences (NCATS)
Sampled rows, rich in hits. Any-hit rate of the full collection: about 8%.
HCMV antiviral – blocks human cytomegalovirus replication; HFF cells, HCMV-luciferase reporter, 72 h; active compounds read low; activity change, negative = inhibition, % at 57.5 µM; 410,000 compounds, 4.5% hits; in the data active means activity change below about -60%; inconclusive means no clear call, values can overlap the other calls; inactive means above about -39%; further: on the % scale 0 is the no-effect control and ±100 the full control effect
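Compounds were evaluated in HFFs infected with an HCMV luciferase reporter virus (MOI 1 PFU/cell). Luciferase in lysates collected 72 h post infection served as the replication measure.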
Marburg entry inh – blocks Marburg virus binding to or entry into cells | AID 540276 | 300,000 compounds, 1.8% hits | Marburg virus pseudotyped entry inhibition, cell reporter | Potency, µM (highest dose often 37.8 µM), inactives show top-dose activity change, negative = inhibition, usual class: inhibitors; calls by dose curve; tested in HEK293 cells; further: potency means the concentration at half of the fitted maximal effect; on the % scale 0 is the no-effect control and ±100 the full control effect
HCV inhibitor – blocks hepatitis C virus | Huh7.5.1 HCVcc-Cre infection, luciferase reporter, 44 h | Potency, µM (top dose mostly 41.8 µM), for the others: at the highest dose activity change, negative = inhibition, usual class: inhibitors | 340,000 compounds, 3.4% hits | AID 651820; active means well fitted inhibition curve with a large enough effect; inconclusive means small, poorly fitted or top-dose-only effect, or another doubt; inactive means no such curve, though single readings can be large or run the other way; further: potency means the concentration at half of the fitted maximal effect; on the % scale 0 is the no-effect control and ±100 the full control effect
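Antiviral activity was scored by luciferase reporter output from cells infected with HCVcc-Cre (~0.5 moi) in presence of compound, 44 h infection period, cells seeded 1,000/well 4 h prior.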
LASV entry inh – blocks Lassa virus binding to or entry into cells; Lassa virus pseudotype entry inhibition, cell reporter; Potency, µM (titrated, usually from 37.9 µM), without a hit: top-dose activity change, negative = inhibition, most hits filed as inhibitors; 300,000 compounds, 1.2% hits; calls by dose curve; tested in HEK293 cells; further: potency means the concentration at half of the fitted maximal effect; on the % scale 0 is the no-effect control and ±100 the full control effect; nearly all actives have a fitted effect of over 50% in size
SARS PLpro yeast – blocks SARS-CoV papain-like protease in a yeast assay; Potency, µM (doses to about 32.9 µM), for the others: at the top dose activity, positive = growth rescue, usual class: activators; AID 485353; S. cerevisiae expressing SARS-CoV PLpro, growth rescue; 330,000 compounds, 0.19% hits; calls by dose curve; further: potency means the concentration at half of the fitted maximal effect; 0% is about no effect; nearly all actives have a fitted effect of over 55% in size
FMDV inh – blocks foot and mouth disease virus; FMDV antiviral cell-based qHTS; Potency, µM (doses to about 57.9 µM), inactives show at the top dose activity change, negative = inhibition, actives largely listed as inhibitors; 410,000 compounds, 1.2% hits; AID 1159524; calls by dose curve; tested in HEK293T cells; further: read-out not given here; potency means the concentration at half of the fitted maximal effect; on the % scale 0 is the no-effect control and ±100 the full control effect; nearly all actives have a fitted effect of over 45% in size
An asterisk follows results filed as active; ? = inconclusive; . = not tested or not shown; ! = not active in a repeat; [ ] = dose if it differs, or a comment.

SMILES | HCMV antiviral | Marburg entry inh | HCV inhibitor | LASV entry inh | SARS PLpro yeast | FMDV inh
CCN(Cc1ccncc1)Cc1ccc2c(c1)CN(C(=O)c1ccc(OC)cc1)CCO2 | . | . | . | . | . | -13%
CCn1c(CNC(=O)c2cc(OC)c(OC)c(OC)c2)cc2ccccc21 | -61* | ? | ? | ? | -5% | -27%
CCCCN(C)S(=O)(=O)c1ccc(C(=O)N=c2sc3cc(NC(C)=O)ccc3n2C)cc1 | -19 | 9% | 23% | -2% | 7% | -19%
O=c1cc(-c2ccccc2)n2c(SCc3ccc(Br)cc3)nnc2[nH]1 | -25 | . | . | 3%[46.1 µM] | . | 8%
COc1ccc(OC)c(NC(=O)c2ccc(Cl)cc2)c1 | 30 | -30%[46.1 µM] | -30% | -19% | -1% | 10%
COCCNC(=O)/C(C#N)=C/c1cccc(NC(=O)c2ccccc2Cl)c1 | 65 | -1% | 14% | 14% | 15% | 0%
O=C(c1ccc(C(F)(F)F)cc1)C1CCCN(C(=O)CCc2ccncc2)C1 (centres undefined) | -21 | ? | 11µM* | -30%[46.1 µM] | -3% | ?
Cc1nc(Nc2ccc(S(N)(=O)=O)cc2)sc1C(=O)Nc1ccccc1 | -69* | -29%[46.1 µM] | ? | ? | 0% | ?
CC(C)CN=C(NS(=O)(=O)c1ccccc1)C(Cl)(Cl)Cl | -100* | ? | 5µM* | ? | -30% | ?
Cc1ccccc1C(OCCN(C(C)C)C(C)C)c1ccccc1 (centres undefined) | ? | ? | -2% | 4µM* | -4% | ?
Cc1cc(O)c(C)c(O)c1/C=N/NC(=O)c1cccnc1 | -97* | 10µM* | 13µM* | ? | 0% | 36%
COc1cc(NCc2ccccc2)c2ncn(C(C)C)c2c1 | 22 | . | 10µM* | . | -5% | -14%
Cc1cc(CSc2ccccc2)ccc1NC(=O)c1ccc(C)c([N+](=O)[O-])c1 | -36 | -14% | -28% | 3% | 8% | -10%
O=S(=O)(c1ccccc1)N(C[C@@H](O)CN1CCCCC1)c1ccccc1 | . | -10%[46.1 µM] | . | . | . | .
COc1ccc2sc(N(CCCN(C)C)C(=O)c3nc4ccccc4s3)nc2c1 | 40 | 10%[46.1 µM] | 4% | 28% | -5% | 0%
COC(=O)/C(=C1\OC(=O)C(c2ccccc2)C1=O)c1ccccc1 (centres undefined) | . | . | . | . | . | 45%
c1ccc(CNc2ccnc(-c3ccoc3)n2)cc1 | . | . | . | . | . | -1%
COc1ccc(-c2nc3ccccc3n3c(-c4ccc(OC)cc4)c4c(=O)n(C)c(=O)n(C)c4c23)cc1 | 27 | -13%[46.1 µM] | . | 12%[46.1 µM] | . | -23%
COc1ccc(Cn2cnc3c(N)c(C)c(C)cc32)cc1 | ? | 23%[46.1 µM] | -30% | 0% | 1% | -5%
Cc1ccc(NC(=S)N(Cc2cccs2)Cc2cc3cc(C)ccc3[nH]c2=O)cc1 | -25 | 4.5µM* | 11% | 7.1µM* | -18% | 0%
CCCn1c(N)c(C(=O)CSc2nnc(N)s2)c(=O)[nH]c1=O | 7 | . | -4% | . | 1% | -24%
CC(=O)NC(=S)Nc1sc2c(c1C#N)CCCCC2 | 8 | ? | ? | ? | -42% | 0%
Fc1ccc(-c2cn3cc(Cc4ccccc4)sc3n2)cc1 | -66* | ? | . | ? | . | 13µM*
Cc1cccc(CNC(=O)C(C)n2nc(C)c3c(C)n(-c4ccccc4)nc3c2=O)c1 (centres undefined) | -9 | -21%[46.1 µM] | 10µM* | -24%[46.1 µM] | -1% | -25%
O=C(CCCCCn1c(=S)[nH]c2ccc(N3CCOCC3)cc2c1=O)NCc1ccc(Cl)cc1 | -75* | ? | -19% | ? | 0% | ?
SMILES | HCMV antiviral | Marburg entry inh | HCV inhibitor | LASV entry inh | SARS PLpro yeast | FMDV inh
COc1ccccc1CNC(=O)CCn1c(=O)c2ccccc2n(CC(=O)Nc2cc(Cl)ccc2C)c1=O | ? | ? | . | -19%[46.1 µM] | . | -24%
COc1ccc(-c2csc(NCc3ccco3)n2)cc1C | . | 4% | -20% | -4% | -4% | 91%
Cc1ccc(S(=O)(=O)N2CCCc3cc(NC(=O)c4ccc(F)c(F)c4)ccc32)cc1 | -18 | . | . | -2%[46.1 µM] | . | -21%
Cc1ccc(CNC(=O)CCSCc2cccc(F)c2)cc1 | -62* | . | -6% | . | -3% | -7%
Cc1cccc(C(=O)NCc2nc(-c3cccc(NC(=O)c4ccoc4C)c3)oc2C)n1 | . | . | . | . | . | -19%
COc1ccc(O)c(C2=Nc3ccccc3N=C(c3ccccc3)C2)c1 | -21 | ? | 3% | 16% | 0% | 25µM*!
Cc1ccc(-c2csc3nc4c5ccccc5c(NCCCN(C)C)nn4c(=O)c23)cc1 | -99* | . | 3% | . | -2% | -30%
COc1cc(CNc2ncnc3c2[nH]c2ccc(C)cc23)cc(OC)c1 | -65* | . | ? | . | 0% | ?
CN(C)S(=O)(=O)c1cccc(NC(=O)c2cccc(S(=O)(=O)N3CCc4ccccc43)c2)c1 | -95* | . | 11µM* | . | 6% | ?
Cc1ccc(Nc2nc(N3CCOCC3)nc(N3CCOCC3)n2)cc1 | -65* | 1.2µM* | ? | -37% | -4% | -1%
CC1(C)Cc2c(sc(NC(=O)c3ccc(C(=O)c4ccccc4)cc3)c2C(N)=O)C(C)(C)N1 | -100* | ? | ? | ? | -11% | -29%
CC(=O)C1(C)CCC2C3C=C(C)C4=CC(=O)CCC4(C)C3CCC21C (centres undefined) | -14 | 11µM* | ? | ? | . | -8%
CC(C)(C)c1cc(NC(=O)CCSc2nnc3ccccn23)cc(C(C)(C)C)c1 | -30 | ? | 4µM* | -26% | . | -17%
O=C1NC(=Nc2ccc(O)cc2)S/C1=C/c1ccco1 | -1 | ? | ? | 4.6µM* | 2% | 5%
COc1cc2oc3ccccc3c2cc1N(CC(=O)N1CCCCC1)S(=O)(=O)c1ccc(C)cc1 | 11 | 14µM* | ? | ? | . | 49%
O=S(=O)(c1ccc(S(=O)(=O)N(Cc2ccc(F)cc2)C2CCCC2)cc1)N1CCCC1 | -38 | 10µM* | 17% | -17% | 2% | -30%
O=S(=O)(Nc1cccc(-c2nc3cccnc3s2)c1)c1ccc2c(c1)OCCO2 | -64* | . | ? | . | -5% | 43%
COc1cc(/C=N/NC(=O)c2ccccc2)ccc1O | 2 | . | 3% | . | 2% | 31%
O=[N+]([O-])c1ccc(NNC(=S)Nc2ccccc2)cc1 | . | ? | 11µM* | -1% | -30% | -1%
O=C1CN(S(=O)(=O)c2ccccc2)CC(=O)N1CCc1ccccc1 | -24 | -3% | 2% | 7% | 0% | -14%
COc1cc(=O)n2c(c1C(=O)NC(C)c1ccco1)CCN(C(=O)c1[nH]c(C)cc1C)CC2 (centres undefined) | . | . | . | . | . | -7%
O=S(=O)(c1ccccc1)N1CCN(C(=S)NCCc2ccccc2)CC1 | -72* | -2%[46.1 µM] | -6% | -19%[46.1 µM] | 4% | 30%
